For 5 compounds, activation results are on record in PubChem BioAssay AID2116 (The Scripps Research Institute Molecular Screening Center, 2009).

The structures appear in SMILES notation. Values without a mark were called inactive. Activity calls are given as the source filed them. How the calls were made is not given here.

For this assay, the target named is Mucolipin-2 (Homo sapiens) (UniProt Q8IZK6). In words: activators of mucolipin-3 and mucolipin-2 – cell-based, patch clamp, Fura-2 profiling panel (AID 2116). Conditions: HEK293 cells, TRPML2 Fura-2 Imaging; at 10 µM; hits give high values. In general terms: In patch-clamp work, channel activity is measured electrically.
Regarding `Cc1ccc(N2CCN(S(=O)(=O)N3CCCCC3)CC2)c(C)c1`, the activation was 23.5% (active).
The same measure for `O=S(=O)(NC1CCCCC1N1CCOCC1)c1ccc(Cl)cc1` (stereo not given): 54.5% (active); for `O=S(=O)(Nc1ccccc1N1CCCCC1)c1ccc(Cl)s1`: less than 1%; for `O=S(=O)(Nc1ccccc1N1CCOCC1)c1ccc(Cl)s1`: 7.14%.
For `Cc1ccc(S(=O)(=O)Nc2ccccc2-c2ccccc2)cc1` the value was less than 1%.
